S2 tox: Viability Counterscreen for Primary qHTS for Inhibitors of ATXN expression. S2 cells (HEK-293 line with an ATXN2-luciferase reporter) viability, CellTiter-Fluor protease fluorescence, 24 h. Potency, µM (series often up to 56.7 µM), usual class: cytotoxic. 0.49% of 400,000 active. AID 651635, 2014; further: nearly all actives have a fitted effect of over 40% in size
TGFb inhibitor: qHTS for Inhibitors of TGF-b. HepG2 CAGA-GFP TGF-b/SMAD3 reporter, GFP fluorescence, 18 h; TGF-beta stimulated, 500 pg/mL final. Potency, µM (series often up to 46.1 µM), actives largely listed as inhibitors. 1.2% of 410,000 active. AID 588855, 2011; further: nearly all actives have a fitted effect of over 65% in size
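Inhibition of TGF-beta-driven CAGA-GFP reporter expression in HEPG2 cells is measured by cellular GFP fluorescence after 18 h stimulation with 500 pg/mL recombinant TGF-beta in 1% FBS medium at 37 degrees C.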
ATXN2 expr inh: Primary qHTS for Inhibitors of ATXN expression; HEK-293 ATXN2-luciferase reporter, luminescence, 24 h; Potency, µM (top dose mostly 57 µM), most hits filed as inhibitors; AID 1745845, 2022; 0.72% of 360,000 active; further: nearly all actives have a fitted effect of over 55% in size
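qHTS (up to 57 uM final) was run with 24 h compound exposure of reporter cells at 37 °C. Each well was multiplexed: SteadyGlo luminescence measured ATXN2-luciferase expression after a fluorogenic Gly-Phe-AFC viability readout (25 uM final).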
HepG2 tox-1: qHTS for Inhibitors of TGF-b: Cytotox Counterscreen; HepG2 CAGA-GFP viability, ATP luminescence, 18 h; Potency, µM (series often up to 46.1 µM), actives largely listed as cytotoxic; 0.76% of 410,000 active; AID 588856, 2011
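CellTiter-Glo luminescence gave cytotoxicity after 18 hours at 37 degrees C. The cells were HepG2 CAGA-GFP in 1% FBS DMEM, stimulated with 500 pg/mL TGF-beta after compound addition. %Activity was normalised to no-cell wells (complete cell-killing) and DMSO (no toxicity), and curves were fitted and classified.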
TGFb CAGA inh: qHTS for Inhibitors of TGF-b: Confirmation of Cherry Picks; HepG2 CAGA-GFP TGF-b reporter, GFP fluorescence, 18 h; cells stimulated with TGF-beta, 500 pg/mL; 63% of 1,600 active; Potency, µM (highest dose often 46.1 µM), actives largely listed as inhibitors; shares compounds with TGFb inhibitor; further: nearly all actives have a fitted effect of over 65% in size
HepG2 tox-2: qHTS for Inhibitors of TGF-b: Cytotox Counterscreen for Cherry Picks | shares compounds with TGFb inhibitor | HepG2 CAGA-GFP viability, ATP luminescence, 18 h; cells stimulated with TGF-beta, 500 pg/mL | Potency, µM (doses to about 46.1 µM), usual class: inhibitors | 27% of 1,600 active | AID 720535, 2013; further: nearly all actives have a fitted effect of over 70% in size
CCL64 TGFb inh: qHTS for Inhibitors of TGF-b: CCL64 Cells Orthogonal Assay for Cherry Picks; CCL64 CAGA-GFP reporter, TGF-b stimulated, GFP fluorescence, 18 h; Potency, µM (doses to about 46.1 µM), hits mostly inhibitors; shares compounds with TGFb inhibitor; AID 720536, 2013; 41% of 1,600 active; further: nearly all actives have a fitted effect of over 65% in size
TGFb COP inh: qHTS for Inhibitors of TGF-b: Hit Validation in HepG2 Cells using COP promoter. shares compounds with TGFb inhibitor. HepG2 COP-GFP TGF-b reporter, GFP fluorescence, 18 h; cells stimulated by added recombinant TGF-beta. Potency, µM (highest dose often 46.1 µM), usual class: inhibitors. 3% of 1,600 active. AID 720537, 2013; further: nearly all actives have a fitted effect of over 70% in size
Large screens that a line does not name were inactive (follow-up assays come after a bar, where shown). Compounds with a hit are over-represented: about 2.3% of the library has one in this group of screens. The call rests on the fitted dose curve; in most records, active means well fitted curve in the direction sought with a large enough effect; inconclusive means small, poorly fitted or top-dose-only effect, or another doubt; inactive means no such curve, though single readings can be large; an effect the other way counts as inactive or inconclusive.

Cc1cnc(-n2ncc(C(=O)N(C)CC3CCCN(C)C3)c2C2CC2)nc1-c1cccs1 (stereo not drawn)	none (no result: TGFb inhibitor, ATXN2 expr inh, HepG2 tox-1)
N#C/C(C(=O)N1CCCCC1)=C1\Nc2ccccc2S1	none
COc1ccccc1NC(=O)C(C(C)C)N1C(=O)c2ccccc2C1=O (stereo not drawn)	none
N[C@@]1(C(=O)O)CS(=O)(=O)[C@H]2[C@H](C(=O)O)[C@H]21	none (no result: S2 tox, TGFb inhibitor, HepG2 tox-1)
CC(C)Oc1ccc(C(CC(=O)O)NC(=O)Cc2ccccc2)cc1 (stereo not drawn)	none
Cn1c(/C=C/c2ccc([N+](=O)[O-])o2)nc2ccccc2c1=O	S2 tox 6.31µM, TGFb inhibitor 2.24µM, ATXN2 expr inh 7.94µM | TGFb CAGA inh inconclusive | HepG2 tox-2 6.51µM | CCL64 TGFb inh 5.17µM | TGFb COP inh inconclusive
CCCSc1nsc(NC(=O)Nc2ccc(F)cc2F)n1	TGFb inhibitor 8.91µM (no result: S2 tox, ATXN2 expr inh) | TGFb CAGA inh 6.51µM | HepG2 tox-2 5.8µM | CCL64 TGFb inh 7.31µM | TGFb COP inh inactive
O=C(N/N=C/c1ccc2c(c1)OCO2)c1cc(-c2ccccc2Cl)nc2ccccc12	TGFb inhibitor inconclusive | TGFb CAGA inh inactive | HepG2 tox-2 inactive | CCL64 TGFb inh inactive | TGFb COP inh inactive
C=C1C2=C(C(=O)N1OC)[C@@H](O)[C@@](C)(O)[C@@H](CCCCC)O2	S2 tox inconclusive, TGFb inhibitor 13µM | TGFb CAGA inh inconclusive | HepG2 tox-2 inactive | CCL64 TGFb inh inactive | TGFb COP inh inactive
CC(=O)Nc1ccc(-c2ccnc3c2CC(C(=O)Nc2cccc(C(C)=O)c2)O3)cc1 (stereo not drawn)	none
Cc1nn2c(NCc3ccccn3)c3c(nc2c1-c1ccccc1)CCC3	S2 tox inconclusive, TGFb inhibitor 11.2µM, ATXN2 expr inh inconclusive | TGFb CAGA inh inconclusive | HepG2 tox-2 inconclusive | CCL64 TGFb inh inconclusive | TGFb COP inh inactive
COc1ccc([C@H]2CC(=O)C=C(c3cccc(Br)c3)C2)cc1OC	S2 tox inconclusive, TGFb inhibitor 4.47µM | TGFb CAGA inh inconclusive | HepG2 tox-2 inactive | CCL64 TGFb inh inconclusive | TGFb COP inh inactive
COc1ccc(CNC(=O)c2cccc(-c3ccc(C)c4ccccc34)n2)cc1	TGFb inhibitor 20µM | TGFb CAGA inh inconclusive | HepG2 tox-2 inconclusive | CCL64 TGFb inh inconclusive | TGFb COP inh inactive
COc1cc(C)c(CN2C[C@H](Sc3ccccn3)C[C@H]2C(=O)N(C)C)cc1C	none (no result: TGFb inhibitor, ATXN2 expr inh, HepG2 tox-1)
O=C(Nc1cc(Sc2ccccn2)cc([N+](=O)[O-])c1)c1ccc(Cl)cc1	TGFb inhibitor 14µM | TGFb CAGA inh 12µM | HepG2 tox-2 inactive | CCL64 TGFb inh 10µM | TGFb COP inh inactive
COc1ccc(-c2nc3sc(CCNC(=O)Cc4ccc(Cl)cc4)c(C)n3n2)cc1	none (no result: S2 tox, ATXN2 expr inh)
C[C@H](NC(=O)c1[nH]cnc1C(=O)Nc1ccc(CNC(=O)OC(C)(C)C)cc1)C(=O)OC(C)(C)C	S2 tox inconclusive, TGFb inhibitor 16µM, ATXN2 expr inh inconclusive | TGFb CAGA inh inconclusive | HepG2 tox-2 inconclusive | CCL64 TGFb inh inactive | TGFb COP inh inactive
O=C(CCNc1cccc(F)c1)c1cccc([N+](=O)[O-])c1	TGFb inhibitor 13µM | TGFb CAGA inh 10µM | HepG2 tox-2 inconclusive | CCL64 TGFb inh inconclusive | TGFb COP inh inactive
COc1ccc(C(=O)Oc2cccc3cccnc23)cc1[N+](=O)[O-]	S2 tox inconclusive, TGFb inhibitor 6.3µM, HepG2 tox-1 5.6µM | TGFb CAGA inh inactive | HepG2 tox-2 inactive | CCL64 TGFb inh inactive | TGFb COP inh inactive
Cc1ccc(C(=O)Nc2cc3cc(Cl)ccc3oc2=O)cc1	none (no result: S2 tox, ATXN2 expr inh)
